Source: ChEMBL document CHEMBL2218924, “A broad activity screen in support of a chemogenomic map for kinase signalling research and drug discovery” (Biochem J, 2013)

What follows are compounds tested against T1, Protein kinase C epsilon type (Homo sapiens) (UniProt Q02156). Conditions: at 10 µM.
T1 sequence (whole entry): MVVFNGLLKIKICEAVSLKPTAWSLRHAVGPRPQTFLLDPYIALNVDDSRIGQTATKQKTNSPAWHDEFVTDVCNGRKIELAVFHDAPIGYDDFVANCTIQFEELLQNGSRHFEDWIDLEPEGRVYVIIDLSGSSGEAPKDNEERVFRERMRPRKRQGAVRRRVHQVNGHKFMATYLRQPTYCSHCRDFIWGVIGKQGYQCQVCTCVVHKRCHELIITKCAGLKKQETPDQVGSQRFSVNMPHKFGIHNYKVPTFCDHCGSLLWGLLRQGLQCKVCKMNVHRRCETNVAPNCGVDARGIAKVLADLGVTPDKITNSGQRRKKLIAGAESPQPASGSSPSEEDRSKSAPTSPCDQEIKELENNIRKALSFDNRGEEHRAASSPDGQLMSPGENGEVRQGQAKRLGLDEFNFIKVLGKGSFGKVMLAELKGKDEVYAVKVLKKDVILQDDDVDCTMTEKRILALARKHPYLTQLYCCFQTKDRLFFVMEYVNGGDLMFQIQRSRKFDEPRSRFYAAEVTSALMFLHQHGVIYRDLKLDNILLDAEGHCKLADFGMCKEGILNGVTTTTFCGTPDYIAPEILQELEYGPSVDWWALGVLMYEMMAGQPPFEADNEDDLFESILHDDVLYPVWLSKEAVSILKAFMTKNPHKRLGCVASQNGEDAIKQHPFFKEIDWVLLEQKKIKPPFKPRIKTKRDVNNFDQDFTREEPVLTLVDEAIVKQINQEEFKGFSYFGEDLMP

| SMILES | residual activity [%] |
| --- | --- |
| Oc1ccc(Nc2nc(-c3ccc(Cl)cc3)cs2)cc1 | 112 |
| Nc1nc(Nc2ccc(S(N)(=O)=O)cc2)nn1C(=S)Nc1c(F)cccc1F | 8 |
| CO[C@H]1[C@@H](OC)C[C@H](C)[C@@H](OC)C2=CC(=O)C=C(NC(=O)/C(C)=C/C=C/[C@H](OC)[C@@H](OC(N)=O)/C(C)=C/[C@@H]1C)C2=O | 102 |
| CCC(=O)Nc1ccc2ncnc(Nc3cccc(Br)c3)c2c1 | 110 |
| CC(=O)c1ccc(N2CCOCC2)cc1O | 82 |
| c1ccc(-c2n[nH]cc2-c2ccnc3ccccc23)nc1 | 89 |
| Cc1cccc(-c2[nH]c(C(C)(C)C)nc2-c2ccc3c(c2)OCO3)n1 | 91 |
| NC(=O)c1ccc2[nH]c(-c3ccc(Oc4ccc(Cl)cc4)cc3)nc2c1 | 85 |
| Cn1cnc2cc3c(Nc4cccc(Br)c4)ncnc3cc21 | 95 |
| COc1cc2ncnc(Nc3ccc(Oc4ccccc4)cc3)c2cc1OC | 89 |
| O=c1cc(-c2cccc3c2Sc2ccccc2S3)oc(N2CCOCC2)c1 | 94 |
| C[C@@H](N)[C@H]1CC[C@H](C(=O)Nc2ccncc2)CC1 | 31 |
| O=C(Nc1cccc(Nc2cc(Nc3cccc(C(F)(F)F)c3)ncn2)c1)C1CC1 | 97 |
| COc1cc2ncnc(Nc3ccc(O)c(Br)c3)c2cc1OC | 83 |
| N#CC(C#N)=C(N)/C(C#N)=C/c1ccc(O)cc1 | 89 |
| N#Cc1cnc2cnc(NCc3cccnc3)cc2c1Nc1ccc(F)c(Cl)c1 | 42 |

| SMILES | residual activity [%] |
| --- | --- |
| O=c1c2ccccc2[nH]c(=S)n1CCN1CCC(=C(c2ccc(F)cc2)c2ccc(F)cc2)CC1 | 93 |
| Oc1ccc(-c2nc(-c3ccc(F)cc3)c(-c3ccncc3)[nH]2)cc1 | 99 |
| CN(C)c1ccc(/C=C2\C(=O)Nc3ccccc32)cc1 | 121 |
| Cn1cc(/C=C2\C(=O)Nc3ccc(S(N)(=O)=O)cc32)c2ccccc21 | 100 |
| Nc1n[nH]c2nnc(-c3c(-c4ccccc4)nn4ccccc34)cc12 | 41 |
| Ic1cccc(CSc2nnc(-c3ccncc3)o2)c1 | 88 |
| CO[C@H]1C[C@@H]2CC[C@@H](C)[C@@](O)(O2)C(=O)C(=O)N2CCCC[C@H]2C(=O)O[C@H]([C@H](C)C[C@@H]2CC[C@@H](O)[C@H](OC)C2)CC(=O)[C@H](C)/C=C(\C)[C@@H](O)[C@@H](OC)C(=O)[C@H](C)C[C@H](C)/C=C/C=C/C=C/1C | 82 |
| CC(=O)O/N=C1\C(=C2\C(=O)Nc3cc(Br)ccc32)Nc2ccccc21 | 93 |
| COc1ccc(S(=O)(=O)N(CCO)c2ccccc2CN(C)C/C=C/c2ccc(Cl)cc2)cc1 | 93 |
| Cc1ccc(NC2=CC(=O)c3sc(C)nc3C2=O)cc1 | 94 |
| CCN(CC)CCCCN1c2ccccc2Oc2ccc(Cl)cc21 | 99 |
| COc1ccc(CNc2nc(N(CCO)CCO)nc3c2ncn3C(C)C)cc1 | 105 |
| CO[C@@H]1[C@H](N(C)C(=O)c2ccccc2)C[C@H]2O[C@]1(C)n1c3ccccc3c3c4c(c5c6ccccc6n2c5c31)C(=O)NC4 | 14 |
| COc1ccc(OC)c2c(=S)c3ccccc3[nH]c12 | 109 |
| CC(C)n1cnc2c(NCc3ccccc3)nc(NCCCO)nc21 | 103 |
